Assay outcomes as filed in PubChem BioAssay.
Sampled rows, rich in hits. Any-hit rate of the full collection: about 3%.
Shn3 3UTR inh = reduces Shn3 3'UTR luciferase signal in osteoblasts; Clone20 osteoblast Shn3 3'UTR firefly luciferase, 24 h; inhibition, % at 12.5 µM; 0.52% of 360,000 active; AID 588674;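 active = mean inhibition of at least 75% with every replicate also reaching 75%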;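 note: 0% = median of neutral control wells and 100% = pilot-screen positive control compound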
PAX8 inh HTS = PAX8 transcriptional activity inhibition; 1.2% of 360,000 active; AID 652154; RMG-I TPO-luciferase reporter, SteadyGlo, 24 h; inhibition, % at 12.6 µM;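 active = mean replicate inhibition at least 60% with every replicate also reaching 60%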;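 note: luciferase light reporting Pax8 driven TPO promoter activity; plate controls were median of neutral control wells for no effect and mitoxantrone controls for full effect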
MITF TRPM1 inh = inhibitors of MITF-driven TRPM1 promoter in melanoma cells | SK-MEL-5 TRPM1 promoter luciferase, 24 h | 0.83% of 330,000 active | inhibition, % at 12.5 µM;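 active = mean inhibition across replicates of 60% or more, whatever share of single replicates reaches that level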
ABHD5 PLIN5 PPI = blocks binding of human ABHD5 to perilipin-5. Q00G26+Q8WTS1. Split G. princeps luciferase complementation, luminescence, 4 h. inhibition, % at 4 µM. 0.78% of 360,000 active. AID 602281;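 active = inhibition above the mean inhibition across every tested compound plus 3 SD, cut at about 22% in these data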;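 note: 0% = DMSO only wells and the 100% control is not disclosed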
Target sequence (Q00G26 whole entry, looked up): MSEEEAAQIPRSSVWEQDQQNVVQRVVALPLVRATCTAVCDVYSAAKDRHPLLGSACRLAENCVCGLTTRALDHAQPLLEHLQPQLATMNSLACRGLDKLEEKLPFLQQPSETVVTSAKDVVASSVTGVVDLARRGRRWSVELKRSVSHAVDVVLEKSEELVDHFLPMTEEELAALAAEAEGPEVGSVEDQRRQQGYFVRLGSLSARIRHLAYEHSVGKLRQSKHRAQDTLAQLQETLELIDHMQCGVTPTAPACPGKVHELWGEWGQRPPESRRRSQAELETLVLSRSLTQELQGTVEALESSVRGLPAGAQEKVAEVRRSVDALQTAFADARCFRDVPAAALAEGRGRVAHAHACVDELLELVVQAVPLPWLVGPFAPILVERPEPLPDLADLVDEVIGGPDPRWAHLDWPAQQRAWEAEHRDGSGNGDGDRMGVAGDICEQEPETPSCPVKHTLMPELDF
Target sequence (Q8WTS1 whole entry, looked up): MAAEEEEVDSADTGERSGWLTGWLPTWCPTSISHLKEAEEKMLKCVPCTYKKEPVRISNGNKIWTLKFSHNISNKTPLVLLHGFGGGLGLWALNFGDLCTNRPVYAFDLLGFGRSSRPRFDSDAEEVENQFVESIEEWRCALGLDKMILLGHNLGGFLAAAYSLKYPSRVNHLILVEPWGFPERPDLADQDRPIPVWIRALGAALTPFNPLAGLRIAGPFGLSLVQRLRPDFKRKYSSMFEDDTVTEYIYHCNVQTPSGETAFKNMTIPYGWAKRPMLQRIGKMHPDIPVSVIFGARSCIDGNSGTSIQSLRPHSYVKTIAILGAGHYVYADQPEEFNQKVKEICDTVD
EWS-Fli block = blocks EWS/Fli oncoprotein-driven transcription; inhibition, % at 12.6 µM; 0.67% of 350,000 active; A673 NR0B1-luciferase reporter, viability-normalised;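 active = mean inhibition of at least 50% after viability correction, with every replicate also passing that limit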;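 note: firefly luciferase signal divided by Alamar Blue viability fluorescence both relative to DMSO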
Peg3 promoter = inhibitors of Peg3 promoter | HeLa PEG-Prom luciferase reporter, luminescence, overnight | inhibition, % at 20 µM | 1.7% of 360,000 active | AID 588405;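 active = inhibition of at least 50% at 20 µM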
* hit, by the source's call.

Screening CCN1[C@H](C(=O)Nc2ccccc2)[C@@H](CO)[C@@H]2Cn3c(ccc(-c4ccccc4)c3=O)[C@@H]21 returned EWS-Fli block 5.
Screening Cc1ccc(S(=O)(=O)N(C)C[C@@H]2Oc3ccc(NC(=O)CCC(F)(F)F)cc3CC(=O)N([C@@H](C)CO)C[C@@H]2C)cc1 returned Shn3 3UTR inh 6, PAX8 inh HTS 12, MITF TRPM1 inh 43, ABHD5 PLIN5 PPI -4, EWS-Fli block 66* and Peg3 promoter 9.
Screening CCOC(=O)c1cnc2ccc(Cl)cc2c1NCCN(C)C returned Shn3 3UTR inh -23, MITF TRPM1 inh -8, ABHD5 PLIN5 PPI 2 and Peg3 promoter 59*.
Screening Oc1ccccc1CNc1cnc2ccccc2c1 returned Shn3 3UTR inh 5, MITF TRPM1 inh -35, ABHD5 PLIN5 PPI -12, EWS-Fli block -31 and Peg3 promoter -238.
For CO[C@H]1CN(C)C(=O)c2cc(NC(=O)c3nc4ccccc4s3)ccc2OC[C@H](C)N(Cc2cccnc2)C[C@H]1C the results were PAX8 inh HTS 88* and EWS-Fli block 36.
Screening CC(C)CC#Cc1cnc2c(c1)C(=O)N([C@@H](C)CO)C[C@@H](C)[C@@H](CN(C)C(=O)CCN1CCCCC1)O2 returned EWS-Fli block -5.
For Cc1ccc(NC(=O)CSc2nc3ccccc3c(=O)n2Cc2cccs2)cc1 the results were Shn3 3UTR inh 9, PAX8 inh HTS 66*, MITF TRPM1 inh -7, ABHD5 PLIN5 PPI 3, EWS-Fli block -22 and Peg3 promoter -3.
For C[C@H]1CN([C@@H](C)CO)C(=O)c2c(c3ccccc3n2C)-c2ccccc2CO[C@@H]1CN(C)S(=O)(=O)c1ccccc1F the results were PAX8 inh HTS 74* and EWS-Fli block 7.
Screening O=C(O)CCn1c(=O)[nH]c(=O)n(CCC(=O)O)c1=O returned Shn3 3UTR inh 10, PAX8 inh HTS -9, MITF TRPM1 inh 13, ABHD5 PLIN5 PPI -3, EWS-Fli block -1 and Peg3 promoter 89*.
Screening COc1ccc(CN(C)C[C@H]2Oc3ccc(NS(=O)(=O)c4cccs4)cc3CC(=O)N([C@H](C)CO)C[C@@H]2C)cc1 returned PAX8 inh HTS 2 and EWS-Fli block 7.
Screening Cc1ccccc1-c1cnc2c(c1)C(=O)N([C@H](C)CO)C[C@@H](C)[C@@H](CN(C)C(=O)CC1CC1)O2 returned PAX8 inh HTS -3 and EWS-Fli block -4.
Screening CO[C@H]1CN(C)C(=O)c2ccc(NC(C)=O)cc2OC[C@H](C)N(C(=O)C2CCOCC2)C[C@@H]1C returned PAX8 inh HTS -44 and EWS-Fli block -3.
Screening CCc1nc2ccc(C(=O)Nc3cccc(OCC(=O)N(C)C)c3)cn2c1N(C)Cc1cc2ccccc2s1 returned Shn3 3UTR inh 9, PAX8 inh HTS -11, ABHD5 PLIN5 PPI 6, EWS-Fli block 3 and Peg3 promoter 73*.
Screening CN(C)c1ccc(C(=O)c2ccc(O)cc2O)cc1 returned Shn3 3UTR inh -81, MITF TRPM1 inh -56, ABHD5 PLIN5 PPI -10 and Peg3 promoter -219.
Cc1nn(-c2ccccc2)c(Cl)c1CN(C(=O)CCl)c1ccc(Cl)cc1 was read as Shn3 3UTR inh 96*, PAX8 inh HTS 100*, MITF TRPM1 inh 91*, ABHD5 PLIN5 PPI 12 and Peg3 promoter 103*.
For NC(=S)N=Nc1c(O)[nH]c2ccc(F)cc12 the results were Shn3 3UTR inh -1, PAX8 inh HTS 21, MITF TRPM1 inh -7, ABHD5 PLIN5 PPI -2, EWS-Fli block 1 and Peg3 promoter 11.
Screening Cc1cc(C)cc(NC(=S)NCc2ccc3[nH]c4c(c3c2)CCCC4)c1 returned Shn3 3UTR inh 8, PAX8 inh HTS 20, MITF TRPM1 inh 9, ABHD5 PLIN5 PPI -3, EWS-Fli block -48 and Peg3 promoter 67*.
For O=C(NC1CC1)C1CCN(S(=O)(=O)c2ccc(Cl)c([N+](=O)[O-])c2)CC1 the results were Shn3 3UTR inh 0, PAX8 inh HTS 51, MITF TRPM1 inh 75*, ABHD5 PLIN5 PPI -3, EWS-Fli block 50 and Peg3 promoter 41.
For Oc1ccc(C[C@@H](CN2CCCC2CN2C(=S)NC[C@@H]2Cc2ccccc2)N2C[C@H](Cc3ccccc3)N(CC3CCCCC3)C2=S)cc1 (stereo partly drawn) the results were PAX8 inh HTS 19, ABHD5 PLIN5 PPI 9 and EWS-Fli block 17.
Screening CCCCCCCCCCC[N+](C)(C)CC/C=C1/c2ccccc2Sc2ccc(Cl)cc21 returned Shn3 3UTR inh 92*, MITF TRPM1 inh -1, ABHD5 PLIN5 PPI 8 and Peg3 promoter 108*.
CCOc1ccc(C(=O)CC(C(=O)O)N2CCCCC2)cc1 (stereo not drawn) was read as Shn3 3UTR inh -8, MITF TRPM1 inh 2, ABHD5 PLIN5 PPI 85* and Peg3 promoter -7.
`Cc1cc(C2(c3ccc(O)c(C)c3)C(=O)Nc3ccccc32)ccc1O` gave Shn3 3UTR inh 32, MITF TRPM1 inh 35, ABHD5 PLIN5 PPI -10 and Peg3 promoter 80*.
Screening COC(=O)[C@@]1(Cc2ccccc2)[C@@H]2C(=CC(=O)[C@H]2CC(=O)C(=O)N(C)C)CN1C(=O)c1ccccc1 returned Shn3 3UTR inh 38, MITF TRPM1 inh 47, ABHD5 PLIN5 PPI 31* and Peg3 promoter 9.
`O=C(NC1CCCCC1)N(Cc1nc2ccccc2c(=O)[nH]1)C1CCCCC1` gave Shn3 3UTR inh -13, MITF TRPM1 inh -9, ABHD5 PLIN5 PPI 1 and Peg3 promoter -10.
For COc1cccc(-n2c(N)c(C(=O)Nc3c(C)n(C)n(-c4ccccc4)c3=O)c3nc4ccccc4nc32)c1 the results were Shn3 3UTR inh 20, PAX8 inh HTS 6, MITF TRPM1 inh 13, ABHD5 PLIN5 PPI 3, EWS-Fli block -1 and Peg3 promoter 60*.
`O=C(COC(=O)/C=C/C(=O)OCC(=O)NC12CC3CC(CC(C3)C1)C2)NC12CC3CC(CC(C3)C1)C2` gave Shn3 3UTR inh 61, PAX8 inh HTS 6, MITF TRPM1 inh 76*, ABHD5 PLIN5 PPI 7 and Peg3 promoter 103*.
Cn1c(SCC(=O)N/N=C/c2ccc([N+](=O)[O-])s2)nnc1-c1ccccc1 was read as Shn3 3UTR inh 82, PAX8 inh HTS 33, MITF TRPM1 inh 71*, ABHD5 PLIN5 PPI -5, EWS-Fli block 49 and Peg3 promoter 64*.
For C[C@@H]1CN([C@@H](C)CO)C(=O)Cc2cc(NC(=O)Cc3ccccc3)ccc2O[C@H]1CN(C)CC1CC1 the results were PAX8 inh HTS -8 and EWS-Fli block -8.
`O=C(Nc1cccc(F)c1)N1C[C@H]2[C@@H](c3ccccc31)[C@H](CO)N2C(=O)Cc1ccccc1` gave PAX8 inh HTS 2 and EWS-Fli block -7.
For Cc1ccc(Sc2c(C)[nH]n(C(C)(C)C)c2=O)cc1 the results were Shn3 3UTR inh 3, MITF TRPM1 inh 11, ABHD5 PLIN5 PPI -6 and Peg3 promoter 17.
Screening C=CCNC(=O)[C@@H]1[C@H]2C(=O)O[C@H](c3ccccc3)[C@H](c3ccccc3)N2[C@H](c2ccccc2OCCO)[C@@]12C(=O)N(C(=O)OCCOC)c1ccccc12 returned PAX8 inh HTS 87* and EWS-Fli block 7.
